Assay results taken from PubChem BioAssay (NCI).
Several values for one entry are separate records, joined by “and”; a condition that tells them apart may be missing. Equal entries are not always repeated. The panel holds about 83,000 compounds, 20% with a hit somewhere; the sample as a whole holds those more often.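 Treatment: one concentration, 48 hours, 96-well format. Scoring: percent growth, with anything below 10 considered active.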 Activity calls are given as the source filed them.

Tests used:
Test in all cases: NCI-60 one-dose screen, 48 h (100 = growth as untreated, 0 = no growth, -100 = all killed)
T-47D breast = test system: T-47D breast
BT-549 breast = test system: BT-549 breast
MDA-MB-435 melanoma = test system: MDA-MB-435 melanoma
SW-620 colon = test system: SW-620 colon
MCF7 breast = conditions: 10 µM unless noted
HCT-116 colon = conditions: 10 µM unless noted
HCC-2998 colon = test system: HCC-2998 colon
KM12 colon = test system: KM12 colon

Measured: growth

COc1ccc(-c2cn[nH]c2-c2cc(OC)c(OC)c(OC)c2)cc1N
active: MDA-MB-435 melanoma; 10 µM unless noted -47.4% and -19% | HCT-116 colon 3.95% and 7.78%
inactive: T-47D breast; 10 µM unless noted 73% and 86.7% | SW-620 colon; 10 µM unless noted 24.7% and 27.7% | MCF7 breast 21.6% and 15.8% | HCC-2998 colon; 10 µM unless noted 13.7% and 23%
9.16% (active) and 16.9% (inactive): KM12 colon; 10 µM unless noted
30.8% (inactive) and 5.24% (active): BT-549 breast; 10 µM unless noted

NC(=S)NN=C1CCC(C2CCCCC2)CC1 (stereo not drawn)
inactive: T-47D breast; 10 µM unless noted 44.1% and 40% | BT-549 breast; 10 µM unless noted 102% and 92.5% | MDA-MB-435 melanoma; 10 µM unless noted 79.1% and 77.2% | SW-620 colon; 10 µM unless noted 84.6% and 88.6% | MCF7 breast 83% and 95.1% | HCT-116 colon 73.9% and 78.6% | HCC-2998 colon; 10 µM unless noted 92.9% and 94.7% | KM12 colon; 10 µM unless noted 94.5% and 93.9%

O=C(O)c1sccc1O
inactive: T-47D breast; 10 µM 53.9% | T-47D breast; 100 µM 18.2% | BT-549 breast; 10 µM 69.5% | BT-549 breast; 100 µM 11.6% | MDA-MB-435 melanoma; 10 µM 77.8% | SW-620 colon; 10 µM 93.3% | SW-620 colon; 100 µM 24% | MCF7 breast 15.4% [100 µM] | HCT-116 colon 15.5% [100 µM] | HCC-2998 colon; 10 µM 109% | HCC-2998 colon; 100 µM 38.5% | KM12 colon; 10 µM 78.3%
active: MDA-MB-435 melanoma; 100 µM 0.533% | KM12 colon; 100 µM 2.5%

CCOc1ccc2cc(-c3nn(CC4CCN(C)CC4)c4ncnc(N)c34)ccc2c1
inactive: T-47D breast; 10 µM unless noted 68.5% and 54.7% | BT-549 breast; 10 µM unless noted 71.6% and 45.7% | MDA-MB-435 melanoma; 10 µM unless noted 95.4% and 15.9% | SW-620 colon; 10 µM unless noted 91% and 65.6% | MCF7 breast 85.7% and 55.5% | HCT-116 colon 63.2% and 24.4% | HCC-2998 colon; 10 µM unless noted 102% and 54.5% | KM12 colon; 10 µM unless noted 89.4% and 66.5%

Cc1ccc(S(=O)(=O)Nc2ccc3cc([N+](=O)[O-])ccc3c2[N+](=O)[O-])cc1
inactive: T-47D breast; 10 µM unless noted 65.1% and 98.3% | BT-549 breast; 10 µM unless noted 92.3% and 95.5% | MDA-MB-435 melanoma; 10 µM unless noted 63.3% and 91.7% | SW-620 colon; 10 µM unless noted 91.9% and 93.4% | MCF7 breast 89.7% and 97.2% | HCT-116 colon 83.8% and 80.7% | HCC-2998 colon; 10 µM unless noted 73.9% and 95.8% | KM12 colon; 10 µM unless noted 73.5% and 91.6%

CC12CCC(CC1)C(C)(C)O2
inactive: T-47D breast; 10 µM unless noted 97.9% | BT-549 breast; 10 µM unless noted 98.9% | MDA-MB-435 melanoma; 10 µM unless noted 100% | SW-620 colon; 10 µM unless noted 104% | MCF7 breast 98.7% | HCT-116 colon 112% | HCC-2998 colon; 10 µM unless noted 107% | KM12 colon; 10 µM unless noted 109%

Nc1nc(SC/C=C/CCl)c2[nH]cnc2n1
inactive: T-47D breast; 10 µM unless noted 108% and 92.9% | BT-549 breast; 10 µM unless noted 103% and 126% | MDA-MB-435 melanoma; 10 µM unless noted 105% and 101% | SW-620 colon; 10 µM unless noted 105% and 106% | MCF7 breast 125% and 85.4% | HCT-116 colon 104% and 105% | HCC-2998 colon; 10 µM unless noted 101% and 103% | KM12 colon; 10 µM unless noted 107% and 111%

Cc1ccc(-c2noc(CC(=O)c3ccc([N+](=O)[O-])cc3)n2)cc1
inactive: T-47D breast; 10 µM unless noted 87.8% | BT-549 breast; 10 µM unless noted 103% | MDA-MB-435 melanoma; 10 µM unless noted 98.1% | SW-620 colon; 10 µM unless noted 102% | MCF7 breast 98.2% | HCT-116 colon 98.7% | HCC-2998 colon; 10 µM unless noted 103% | KM12 colon; 10 µM unless noted 98%

S=C(S)N1CCCC1
inactive: T-47D breast; 10 µM unless noted 98.4% and 89% | BT-549 breast; 10 µM unless noted 91% and 114% | MDA-MB-435 melanoma; 10 µM unless noted 109% and 90.9% | SW-620 colon; 10 µM unless noted 96.2% and 84.8% | MCF7 breast 72.9% and 61.8% | HCT-116 colon 89.7% and 86.2% | HCC-2998 colon; 10 µM unless noted 113% and 94.9% | KM12 colon; 10 µM unless noted 90.4% and 93.9%
